ClpP mod = qHTS Assay for Activators of ClpP; ATP-dependent Clp protease proteolytic subunit (Bacillus subtilis (strain 168)), P80244; purified B. subtilis ClpP, FRET peptide cleavage, 20 min; Potency, µM (titrated, usually from 57.5 µM); actives 1.9% (n = 340,000); active = well fitted falling curve with a large enough effect; inconclusive = small, poorly fitted or top-dose-only effect; inactive = no such curve, though single readings can be large or run the other way; also: the source files actives as falling curves though it sought activators and does not explain the sign; nearly all actives have a fitted effect of over 65% in size
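Buffer: 100 mM Tris/HCl pH8, 100 mM KCl, 0.05% low protease BSA, 2.5% glycerol, 0.01% Tween-20. ClpP 10 microg/mL final; 20 min RT; delta FRET normalized to ADEP and DMSO controls.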
TDP1 cell CPT = growth inhibition of DT40 Tdp1-/-;hTDP1 cells with camptothecin (screen for TDP1 inhibitors); chicken DT40 Tdp1-/-;hTDP1 cells + 20 nM CPT, ATP luminescence, 48 h; Potency, µM (highest dose often 46.2 µM), actives largely listed as inhibitors; actives 12% (n = 420,000); also: nearly all actives have a fitted effect of over 55% in size
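Chicken DT40 Tdp1-/- cells stably complemented with human TDP1 were seeded at 400 cells/well in medium containing 20 nM camptothecin, exposed to pin-transferred compounds, and grown at 37 °C for at least 48 hr. Viability was read as ATP luminescence.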
DT40 TDP1 no CPT = qHTS for Inhibitors of human tyrosyl-DNA phosphodiesterase 1 (TDP1): qHTS in cells in absence of CPT; DT40 Tdp1-/- hTDP1 cells, no CPT, ATP luminescence, 48 h; Potency, µM (doses to about 46.2 µM), hits mostly inhibitors; actives 15% (n = 420,000); also: nearly all actives have a fitted effect of over 55% in size
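Chicken DT40 Tdp1-/- cells complemented with human TDP1, screened without camptothecin (DMSO vehicle only), 400 cells/well. Compounds pin-transferred, cells incubated at 37 °C for at least 48 hr. Growth read as ATP-dependent luminescence (CellTiter-Glo, 30 min at RT).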
TDP1 inh = blocks human tyrosyl-DNA phosphodiesterase 1; Potency, µM (series often up to 130 µM), actives largely listed as inhibitors; recombinant TDP1, AlphaScreen DNA substrate cleavage; actives 0.28% (n = 350,000); also: nearly all actives have a fitted effect of over 40% in size
Target sequence (Q9NUW8 whole entry, looked up): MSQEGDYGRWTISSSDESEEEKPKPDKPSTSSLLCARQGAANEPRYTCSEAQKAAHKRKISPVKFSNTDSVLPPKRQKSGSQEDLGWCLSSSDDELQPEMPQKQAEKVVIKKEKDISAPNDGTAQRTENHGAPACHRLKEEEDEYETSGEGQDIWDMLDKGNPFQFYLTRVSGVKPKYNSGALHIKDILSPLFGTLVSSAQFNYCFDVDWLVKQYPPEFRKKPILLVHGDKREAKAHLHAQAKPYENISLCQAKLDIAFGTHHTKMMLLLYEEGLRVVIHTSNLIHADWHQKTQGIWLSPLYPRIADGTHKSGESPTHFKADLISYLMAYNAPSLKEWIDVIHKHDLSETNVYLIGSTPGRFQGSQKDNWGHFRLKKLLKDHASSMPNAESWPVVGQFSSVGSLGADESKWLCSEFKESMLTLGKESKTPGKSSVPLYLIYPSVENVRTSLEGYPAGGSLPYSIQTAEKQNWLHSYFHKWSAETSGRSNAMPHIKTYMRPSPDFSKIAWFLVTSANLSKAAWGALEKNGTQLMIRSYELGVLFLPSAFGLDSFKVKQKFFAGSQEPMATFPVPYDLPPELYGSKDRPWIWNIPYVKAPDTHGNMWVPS
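Steps: enzyme plus compound, 15 min RT; add biotin/phosphotyrosine-FITC oligonucleotide (15 nM final), react 5 min; add donor/acceptor beads (10 ug/ml final), 10 min; read AlphaScreen. Tdp1 at 1 nM final.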
A number is an active result; n = inactive; u = inconclusive; x = not tested or not shown; [ ] = another dose, or the depositor's remark. Most compounds without a hit are left out; they make up all but 17% or so of the library. Unless noted, calls follow the shape of the dose curve; as a rule, active = well fitted curve in the direction sought with a large enough effect; inconclusive = small, poorly fitted or top-dose-only effect, or another doubt; inactive = no such curve, though single readings can be large; an effect the other way counts as inactive or inconclusive.

SMILES	ClpP mod	TDP1 cell CPT	DT40 TDP1 no CPT	TDP1 inh
O=C(Nc1ccccc1C(=O)O)c1ncn[nH]1	28.2µM	n	n	n
CCOc1ccccc1CNC(=O)CCc1cn(CC)c2ccccc12	n	u	u	x
Cc1nn(-c2ccccc2)c(N)c1Sc1ccccc1[N+](=O)[O-]	n	u	16µM	n
O=Cc1ccccc1OCCCOc1cccc2cccnc12	n	4.6µM	2.1µM	n
Cc1nc2nc(Cc3ccccc3)nn2c(C)c1Cl	n	n	n	n
Cc1ccc(Oc2c(C(N)=O)cc([N+](=O)[O-])cc2[N+](=O)[O-])cc1	n	5.8µM	5.2µM	n
O=C1[C@H]2[C@@H](c3ccc(C(F)(F)F)cc3)N[C@]3(CCCN(Cc4ccc(C(F)(F)F)cc4)C3=O)[C@H]2C(=O)N1Cc1ccccc1	n	18.4µM	18.4µM	x
Cn1ncc2c(NCc3ccccc3)ncnc21	n	u	u	n
COc1ccc(-n2c(C)cc(C(=O)COC(=O)c3ccc(O)cc3O)c2C)cc1	n	8.2µM	5.2µM	n
O=C(NCc1cccc(F)c1)c1cccc(OC2CCN(C(=O)C3CC3)CC2)c1	n	u	18µM	n
N#Cc1nc(Nc2ccc3ccccc3c2)nc(NC2CCCC2)n1	x	x	x	n
Cn1c(=O)c(C(=O)COC(=O)c2cc(C(F)(F)F)nc3c(C(F)(F)F)cccc23)c(N)n(Cc2ccccc2)c1=O	x	x	x	n
COc1ccc(CC(=O)N2CCc3cc(OC)c(OC)cc3C2COc2cc(C)cc(C)c2)cc1OC (stereo not drawn)	n	18µM	18µM	n
C=C(C)Cn1c(=O)c2c(nc3n2CCN3c2cc(C)cc(C)c2)n(C)c1=O	n	n	23µM	n
COc1cccc(C(c2nnnn2Cc2ccco2)N2CCN(Cc3ccccc3)CC2)c1OC (stereo not drawn)	x	u	n	n
COc1ccc(-c2noc(CSc3nnc(-c4ccncc4)n3-c3ccc(C)cc3)n2)cc1OC	n	16µM	n	n
COc1cc(-c2noc(-c3ccc(NCC4CCCO4)c([N+](=O)[O-])c3)n2)cc(OC)c1OC (stereo not drawn)	n	7.3µM	3.7µM	n
Cc1c(C(=O)OCCOc2ccccc2)[nH]c2c1C(=O)CCC2	n	14.6µM	23.1µM	n
Cc1cc(C)c2c(=O)n3c(nc2c1)C(CC(C)C)NC(=O)c1cccnc1-3 (stereo not drawn)	n	u	23µM	x
OC1CCN(c2cc(-c3ccccc3)nc3cc(-c4ccc(F)cc4)nn23)CC1	x	n	u	n
C#CCCCO/N=C1/C[C@@H](O)[C@@H](O)[C@@H]2[C@@H]3C(=O)N(CCC(=O)OCC)C(=O)[C@H]3CC[C@@H]12	x	x	x	n[21 µM]
OC(c1ccc(F)c(F)c1)c1nc(-c2ccncc2)cs1 (stereo not drawn)	n	8.2µM	8.2µM	x
COc1ccccc1CN1COc2ccc3c(oc(=O)c4ccccc43)c2C1	n	u	23µM	n
COc1ccc(-c2nc(CSCC(=O)NCCc3ccccc3)c(C)o2)cc1	32µM	u	u	n
COc1ccc(C(=O)OCC(=O)c2ccc(C3CCCCC3)cc2)cc1	n	u	20µM	n
SMILES	ClpP mod	TDP1 cell CPT	DT40 TDP1 no CPT	TDP1 inh
Cc1cc(C)c(C(=O)NCCCN2CCOCC2)c(C)c1	n	n	n	x
COC(=O)[C@]1(Cc2ccccc2)N[C@H](CN(C)C(=O)Nc2ccc(Cl)cc2)[C@@H]2C(=O)N(Cc3ccccc3)C(=O)[C@@H]21	n	21µM	u	n
Cc1cccc(N(CC(=O)NC2CCCC2)C(=O)c2nsc(Cl)c2Cl)c1C	x	u	u	n
Cc1cc(C)c(C(=O)CSc2n[nH]c(=O)n2C2CC2)cc1C	n	11µM	20µM	n
Cc1cc2cc(C)c3nnc(SCC(=O)Nc4ccc(S(=O)(=O)N5CCCCC5)cc4)n3c2cc1C	n	u	n	n
CO[C@@H]1CN(C)C(=O)c2cc(NC(=O)Nc3ccc4c(c3)OCO4)ccc2OC[C@@H](C)N(C)C[C@H]1C	n	n	n	x
CC(C)c1cc(C(=O)N2CCN(C(c3ccccc3)c3ccccc3)CC2)no1	n	u	u	n
CCCCN(C(=O)c1cccc(-n2cnnn2)c1)c1c(N)n(CCCC)c(=O)[nH]c1=O	n	n	n	x
CCOc1ccc(S(=O)(=O)NCc2ccncc2)cc1	n	0.46µM	0.52µM	n
COC(=O)c1cc(C)nc2c1c(C)nn2-c1ccccc1	n	n	n	x
O=C(/C=C/c1ccco1)c1ccc(NC(=O)C23CC4CC(CC(C4)C2)C3)cc1	n	20.6µM	14.6µM	n
CC(NC(=O)C(Cc1ccccc1)=NO)c1ccccc1 (stereo not drawn)	n	21µM	23µM	x
COc1ccc(CCN=C(N)NS(=O)(=O)c2ccccc2)cc1	n	u	n	n
CC1CCc2c(sc3ncnc(SCC(=O)c4ccccc4)c23)C1 (stereo not drawn)	n	n	u	n
COC(=O)c1cc2sc(C)cc2n1Cc1ccccc1	n	u	u	n
COc1ccc(-n2nnnc2/C=C\Nc2ccccc2C(=O)c2ccccc2)cc1	n	7.31µM	5.8µM	n
COC(=O)c1cc2occc2n1CC(=O)Nc1ccc(N(C)C)cc1	n	n	n	n
OC(c1ccc(F)c(F)c1)c1nc(-c2cccc(C(F)(F)F)c2)cs1 (stereo not drawn)	u	16.4µM	u	x
COc1ccc(OC)c(/C=C/C(=O)N(C)CC(=O)Nc2cc(C)ccc2C)c1	n	n	u	n
O=C(CSc1nnc(-c2ccc(Cl)s2)o1)N1CCCc2ccccc21	n	u	16µM	n
O=[N+]([O-])c1cccc(CSc2nnc(Cc3ccccc3)n2-c2ccc(F)cc2)c1	n	18µM	u	n
CCCCn1c(SCC(=O)Nc2cc(NC(=O)c3ccco3)ccc2C)nc2ccccc2c1=O	n	u	23µM	n
O=C1C=C[C@@H](O)[C@H]2[C@@H]3C(=O)N(Cc4ccc5c(c4)OCO5)C(=O)[C@@H]3CC[C@H]12	x	x	x	n[21 µM]
COc1ccccc1C(=O)NCCC(=O)NNC(=O)c1ccccc1O	25µM	u	u	x
O=C(Nc1ccc(N2CCCC2)cc1)C(Cl)c1ccccc1 (stereo not drawn)	n	8.2µM	13µM	n
SMILES	ClpP mod	TDP1 cell CPT	DT40 TDP1 no CPT	TDP1 inh
CCN(CCC(=O)Nc1ccc(Br)c(C)c1)Cc1ccccc1	n	u	29.1µM	n
COc1cc2c(cc1OC)C1(O)C(=O)c3ccc(O)c(C(=O)O)c3OC1CO2 (stereo not drawn)	x	u	n	n
COc1ccc(-n2nc3c(c2NC(=O)C(C)Oc2ccccc2)CS(=O)C3)cc1 (stereo not drawn)	32µM	n	n	n
Cc1cccc2c(N)c3c(nc12)N(C)CC3	n	8.2µM	12µM	x
CCCOC1(C(F)(F)F)NC(=O)N(c2cccc(Cl)c2)C1=O (stereo not drawn)	n	x	x	n
COc1ccc(CNC(=O)C2(C)Cc3c(-c4cccc(C(N)=O)c4)ccnc3O2)cc1OC (stereo not drawn)	n	n	u	x
O=C1C(Cc2ccc(O)cc2)NC(=S)N1C1CCCCC1 (stereo not drawn)	x	n	n	n
COc1ccc(-n2cc(-c3ccccc3)[nH]c2=S)cc1	14µM	13µM	16µM	n
Cc1ccc(NC(=O)Nc2nnc(SCC(=O)N(C(C)C)C(C)C)s2)cc1	n	18.4µM	16.4µM	n

Compound activity deposited in PubChem by National Center for Advancing Translational Sciences (NCATS).
